The values below come from PubChem BioAssay AID590 (National Center for Advancing Translational Sciences (NCATS), 2007).

Molecules are shown by their SMILES. Among all 59,000 compounds or so, about 6,500 (11%) were called active. Not shown: some 15% with an inconclusive outcome. Cut-off read from the data, not from the text of the source: active = max dye-equivalent concentration above about 10 nM; inconclusive = mostly about 1.1 nM to 9.6 nM; inactive = weaker than that. For the sample, actives were picked, then their nearest neighbours and some compounds at random.

The nature of this assay: qHTS Assay for Spectroscopic Profiling in A350 Spectral Region. The conditions noted are these: Compound autofluorescence, 340/450 nm, Alexa 350 dye-equivalents; stronger effect = higher value.
Consider `CCN(CC)P(=O)(C(NC(=O)OC)C(F)(F)C(F)(F)C(F)(F)C(F)F)N(CC)CC` (stereo unspecified), for which the max dye-equivalent concentration result was “inactive”.
The same measure for `O=C(O)c1nn(-c2ccc(Cl)cc2)c2c1C(=O)c1ccccc1C2=O`: “inactive”; for `OCCCNC(c1ccccc1)c1ccc(O)cc1` (stereo unspecified): “inactive”; for `COc1cc2cc(CN(CCN3CCCC3)C(=O)Nc3ccccc3Cl)c(=O)[nH]c2cc1OC`: 310 nM (active).
Regarding `O=C(Nc1ccc(Oc2ccccc2)cc1)c1ccco1`, the max dye-equivalent concentration entry was “inactive”.
Turning to `O=C(NCCc1ccco1)c1nn(Cc2ccccc2)c(=O)c2ccccc12`, the max dye-equivalent concentration entry was “inactive”.
Take `Cc1noc(NS(=O)(=O)c2ccc(N3CC(O)=C(c4ccccc4)C3=N)cc2)c1C`: the max dye-equivalent concentration result is “inactive”.
In the case of `CC(=O)OC(C(=O)NC1CCCCC1)c1ccccc1` (stereo unspecified), the max dye-equivalent concentration result was “inactive”.
On to `Cc1noc(C)c1CSc1nnc2ccc3ccccc3n12`, for which the max dye-equivalent concentration result is “inactive”.
`Cn1c(=O)c2c(nc(N3CCCCCC3)n2CC(=O)c2ccc(Br)cc2)n(C)c1=O`: the max dye-equivalent concentration result was “inactive”.
On to `Fc1ccccc1CCNc1nnnn1-c1ccccc1`, for which the max dye-equivalent concentration result is “inactive”.
Take `COc1ccc(N2C(=O)CCC(C(=O)Nc3ccccn3)C2c2ccc(OC)c(OC)c2)cc1` (stereo unspecified): the max dye-equivalent concentration entry was “inactive”.
Turning to `CCOc1nc(-c2ccc(OC)cc2)ccc1-c1noc(-c2cc(OC)c(OC)c(OC)c2)n1`, the max dye-equivalent concentration was 81 nM (active).
Take `Cc1cccc(-n2nc3c(c2NC(=O)c2ccc(Br)o2)CSC3)c1C`: the max dye-equivalent concentration result is “inactive”.
For the compound `Clc1ccccc1-c1cc(NCCN2CCOCC2)ncn1`, the max dye-equivalent concentration result is “inactive”.
As for `CCOc1cc(CO)ccc1OCC(=O)N1CCCCC1`, the max dye-equivalent concentration entry is “inactive”.
For `CCNC(=O)c1c(O)c2cccc3c2n(c1=O)CC3`, the max dye-equivalent concentration is 22 nM (active).
Regarding `CC(=O)N(Cc1cccs1)C1CCOC(C)(C)C1` (stereo unspecified), the max dye-equivalent concentration result was “inactive”.
`N#CC1=C(N)C(C#N)(C#N)[C@H](c2ccsc2)[C@H]2COCC=C12`: the max dye-equivalent concentration was 17 nM (active).
Take `C=C(C)c1cccc(C(C)(C)NC(=O)N2CCN(c3ncccn3)CC2)c1`: the max dye-equivalent concentration entry is “inactive”.
Turning to `Cc1c(C(=O)N2CCOCC2)[nH]c2ccc(OCc3ccccc3)cc12`, the max dye-equivalent concentration result is “inactive”.
The same measure for `CCOC(=O)c1ccc(COC(=O)c2cc(=O)[nH]c3ccccc23)o1`: 40 nM (active); for `CCNc1nc(N)nc(Oc2ccc(OCC)nn2)n1`: “inactive”; for `c1ccc(-n2ncc3c(N4CCCC4)ncnc32)cc1`: “inactive”.
For `CCc1nnc(NC(=O)c2ccc(S(=O)(=O)NC3CCCCC3)cc2)s1`, the max dye-equivalent concentration result is “inactive”.
The same measure for `CN(C(=O)C1CCOC1)c1nnc(-c2cccnc2)s1` (stereo unspecified): “inactive”; for `CCCCSc1nnc(-c2ccc(NC(=O)CC)cc2)n1C`: “inactive”; for `Cc1ccccc1N1CCN(S(=O)(=O)C[C@@]23CC[C@H](C[C@H]2NC(=O)[C@@H](N)CCS(C)(=O)=O)C3(C)C)CC1`: “inactive”.
For the compound `CCOC(=O)CCc1c(C)c2ccc(OCc3nn[nH]n3)c(C)c2oc1=O`, the max dye-equivalent concentration is 30 nM (active).
`COc1ccccc1Cn1c(=S)[nH]c2cc(C(=O)N3CCN(C)CC3)ccc2c1=O`: the max dye-equivalent concentration result is “inactive”.
In the case of `COc1cccc(CN2C(=O)CCC2(C)C(=O)NC2CCCCCC2)c1` (stereo unspecified), the max dye-equivalent concentration entry was “inactive”.
Take `Cc1cccc(N2CCN(C(c3ccccc3)c3nnnn3CC3CCCO3)CC2)c1C` (stereo unspecified): the max dye-equivalent concentration entry is “inactive”.
`COc1ccc(OC)c(S(=O)(=O)N(C)CC(=O)N2CCN(c3ccccc3)CC2)c1`: the max dye-equivalent concentration entry is “inactive”.
Take `Cn1c(CNc2nc(-c3ccccc3)cs2)nnc1SCC(=O)c1ccccc1`: the max dye-equivalent concentration result is “inactive”.
The same measure for `N#Cc1ccc(CN2CCCC3(CCN(C(=O)c4ccco4)CC3)C2)cc1`: “inactive”.
As for `CCn1c(=N)c(S(=O)(=O)c2ccc(F)cc2)cc2c(=O)n3ccccc3nc21`, the max dye-equivalent concentration is 780 nM (active).
On to `Cc1ccsc1C(=O)OCC(=O)c1cc(C)n(CC2CCCO2)c1C` (stereo unspecified), for which the max dye-equivalent concentration entry was “inactive”.
The same measure for `COc1ccc(S(=O)(=O)Nc2c(C)n(C)n(-c3ccccc3)c2=O)cc1`: “inactive”; for `COc1cc(NS(=O)(=O)c2ccc(NC(C)=O)cc2)cc(OC)c1`: “inactive”; for `COc1ccc(C(=O)Nc2ccc(S(=O)(=O)Nc3onc(C)c3C)cc2)cc1OC`: “inactive”.
Turning to `COC(=O)Cc1cc(=O)n(-c2nc3ccccc3s2)[nH]1`, the max dye-equivalent concentration result is “inactive”.
The value for `COc1ccc(N(C(=O)c2cccnc2)S(=O)(=O)c2ccc3c(c2)n(C)c(=O)n3C)cc1` was “inactive”; that for `CCN1CCN(c2ncnc3c2oc2nc(C)c4c(c23)CC(C)(C)OC4)CC1` was “inactive”; that for `CC(C)c1cc(CN(C)C)c(O)c(C(C)(C)C)c1` was “inactive”.
The same measure for `CC(C)OC(=O)C(C#N)c1nc2ccccc2nc1N1CCN(Cc2ccc3c(c2)OCO3)CC1` (stereo unspecified): 120 nM (active); for `CCOC(=O)Nc1ccc2c(c1)N(C(=O)CN1CCN3CCCC3C1)c1ccccc1CC2` (stereo unspecified): “inactive”.
With `CCOc1ccccc1C1C(C(=O)OC)=CN(C)C=C1C(=O)OC`, the max dye-equivalent concentration was 13000 nM (active).
Turning to `CC1CCN(Cc2nc3c(c(=O)n(C)c(=O)n3C)n2CCc2ccccc2)CC1`, the max dye-equivalent concentration entry was “inactive”.
In the case of `COc1ccc(C)cc1-n1nnnc1SCC(=O)c1cc(C)n(Cc2ccco2)c1C`, the max dye-equivalent concentration entry was “inactive”.
The same measure for `O=C1NC(=O)[C@@](Cc2ccccc2)(c2cccnc2)N1`: “inactive”; for `Cc1ccc(-c2ccc(=O)n(CC(=O)NCCCN3CCCCC3)n2)cc1`: “inactive”; for `O=C(CC1CCCCC1)Nc1c2c(nn1-c1ccc(F)cc1)CS(=O)(=O)C2`: “inactive”.
Take `CC1(C)CCCC2=C1CC1C(=O)N(c3ccccc3)C(=O)C1C2` (stereo unspecified): the max dye-equivalent concentration entry is “inactive”.
As to `CCOC(=O)c1c(NC(=O)c2cccs2)sc(C)c1C`, the max dye-equivalent concentration is 180 nM (active).
On to `COc1ccc(Cn2c(=O)sc3ccccc32)cc1OC`, for which the max dye-equivalent concentration entry is “inactive”.
With `COc1cccc(N2CC(C(=O)Nc3c(C)cccc3C)CC2=O)c1` (stereo unspecified), the max dye-equivalent concentration is 19 nM (active).
As to `CCOCCCNC(=O)c1c[nH]c2cc(C)ccc2c1=O`, the max dye-equivalent concentration result was “inactive”.
The same measure for `CCOC(=O)C1CCN(C(=O)c2oc3ccc(S(=O)(=O)N4CCCCCC4)cc3c2C)CC1`: “inactive”.
The same measure for `O=C(COc1ccc2oc3c(c2c1)CCCC3)Nc1ccccn1`: “inactive”.
As to `C[C@]1(O)CC[C@H]2[C@H]3CC=C4N5CCN=C5CC[C@@]4(C)[C@H]3CC[C@@]21C`, the max dye-equivalent concentration result was “inactive”.
The same measure for `CCOc1cccc(/C(O)=C2/C(=O)C(=O)N(CCOC)C2c2ccncc2)c1` (stereo unspecified): “inactive”; for `O=c1cc(-c2ccccc2)[nH]c2nc(Cl)ccc12`: 69 nM (active).
Take `O=C(NC1CCCCC1)n1c(=O)oc2cc(S(=O)(=O)N3CCCCC3)ccc21`: the max dye-equivalent concentration entry is “inactive”.
The same measure for `CCn1cc(C(=O)N2CCN(Cc3ccc4c(c3)OCO4)CC2)c2cc(OC)c(OC)cc2c1=O`: “inactive”; for `COc1ccccc1C(=O)NCCn1cc(SCC(=O)NCc2ccco2)c2ccccc21`: “inactive”.
The same measure for `Cc1ccc(O)c(NC(=O)COc2cc(C)ccc2C)c1`: “inactive”; for `COCCNc1cc(-c2c(C)noc2C)ncn1`: 14 nM (active); for `CCC(C)n1[nH]c(=O)cc1N` (stereo unspecified): “inactive”.
Regarding `CCOc1ccc2[nH]c(=O)c(CN(CCCO)C(C)=O)cc2c1`, the max dye-equivalent concentration is 290 nM (active).
Take `Cc1noc(C)c1CSc1nc2cc(S(=O)(=O)N3CCOCC3)ccc2o1`: the max dye-equivalent concentration result was “inactive”.
The value for `CCCc1nnc(NC(=O)CN2C(=O)c3ccccc3S2(=O)=O)s1` was “inactive”.
